# Results filed as inconclusive are left out. A call without a number means that no potency is given here. The source made the active and inactive calls. The call rests on the fitted dose curve; in most records, active means well fitted inhibition curve with a large enough effect; inconclusive means small, poorly fitted or top-dose-only effect; inactive means flat fitted curve, though single readings scatter.
# Molecular target: Calcium and integrin-binding protein 1 (Homo sapiens) (UniProt Q99828)
# Sequence (Q99828 whole entry, looked up): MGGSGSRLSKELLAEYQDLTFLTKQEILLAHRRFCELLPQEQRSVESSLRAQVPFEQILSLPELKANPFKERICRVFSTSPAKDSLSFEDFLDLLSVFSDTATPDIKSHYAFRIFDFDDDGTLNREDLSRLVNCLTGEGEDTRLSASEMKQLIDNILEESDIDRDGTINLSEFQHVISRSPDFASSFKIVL
# Assay: Primary qHTS for Identification of Calcium Integrin Binding Protein 1 (CIB1) Competitor (AID 1508620);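 further: GST tagged CIB1 binding a fluorescein labelled alphaIIb integrin peptide tracer; top concentration of the series differs between compounds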
# Conditions: CIB1-GST / FITC-alphaIIb peptide fluorescence polarization; series mostly up to 114 µM
# Summary of the method: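 CIB1-GST (1 uM final) and compound incubated 15 min at room temperature before adding FITC-alphaIIb peptide tracer (100 nM final). Competition for binding read by fluorescence polarization (ex 480, em 540) after another 15 min at room temperature.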
row,Structure (SMILES),Potency
1,O=C(Nc1nnc(COc2ccc(Cl)cc2)s1)c1cccs1,inactive
2,C=Cc1nc(Nc2cc(F)cc(F)c2)nc(NC2CCCC2)n1,inactive
3,CN(C)c1ccc(-c2cc(O)c3ncccc3c2)cc1,inactive
4,CCOc1ccc(C(=O)Nc2ccc(-c3nn[nH]n3)cc2)cc1[N+](=O)[O-],inactive
5,Cc1cc(C)nc(NC(=S)N2CCN(Cc3c(F)cccc3Cl)CC2)c1,inactive
6,O=C(CNC(=O)c1ccccc1Cl)OC(C(=O)Nc1cc(C(F)(F)F)ccc1Cl)c1ccccc1 (stereo not given),inactive
7,CC(=O)Nc1ccc(-c2c(NC(C)=O)sc3c2CCNC3)cn1,inactive
8,CC(C)Cc1ccc(-c2ccc(=O)n(CC(=O)NCCc3ccccc3)n2)cc1,inactive
9,COc1ccc(C(=O)Nc2ccc(-c3nc4ccccc4[nH]3)cc2)cc1F,inactive
10,O=C(NCc1ccccc1)Nc1ncnc2c1C(c1ccccc1)c1c(ccc3ccccc13)O2 (stereo not given),inactive
11,CNc1nc(-c2cccc3ccccc23)ccc1C#N,inactive
12,COc1ccc(C2NC(=O)c3ccccc3N2)cc1COc1c(C)cc(NC(C)=O)cc1C (stereo not given),inactive
13,NC(=O)C1CCN(c2nc(-c3cccc4ccccc34)cs2)CC1,inactive
14,Cc1cc2c(s1)c1cnn(Cc3cccc(Cl)c3F)c(=O)c1n2C,inactive
15,COc1ccc(CN(Cc2ccccc2)C(=O)c2ccccc2O)cc1,inactive
16,C=Cc1ccc(C(=O)N2CCCC(CCC(=O)N3CCN(c4ccccn4)CC3)C2)cc1 (stereo not given),inactive
17,NC(=O)C1CCN(c2nc(-c3cc4ccccc4o3)cs2)CC1,inactive
18,COc1ccccc1-c1nnc2n1N=C(c1ccc(OC(F)F)c(OCC3CC3)c1)CS2,inactive
19,CCOc1ccc(CCNC(=O)C2(c3ccccc3)CC2)cc1OCC,inactive
20,Cc1ccc(OCCn2c(CCNC(=O)NC3CCCCC3)nc3ccccc32)cc1,inactive

row,Structure (SMILES),Potency
1,O=C(CCc1ccccc1)Nc1ncnc2c1C(c1ccccc1)c1c(ccc3ccccc13)O2 (stereo not given),inactive
2,Cc1cnc(-c2ccccc2N(C)C)nc1NCc1ccc(-c2cccnc2)cc1,inactive
3,Fc1cnc(-c2ccccc2C(F)F)nc1NCc1ccc(-n2ccnn2)cc1,inactive
4,O=C(Cc1nnc(-c2cc3ccccc3[nH]2)s1)Nc1cc(C(F)(F)F)ccc1Cl,inactive
5,COc1ccc(NC(=O)c2[nH]c(C)c(C(C)=O)c2C)cc1S(=O)(=O)Nc1cccc(C#N)c1,inactive
6,O=C(Cn1ncccc1=O)NCCc1ccccc1,inactive
7,Cc1cccc([S+](=O)([O-])NC2CCN(C#N)CC2)c1,inactive
8,COc1cccc(CNc2ccc(S(=O)(=O)Nc3ccc(N4CCNCC4)cc3)cc2)c1O,inactive
9,COc1ccc(C2Nc3ccccc3C(=O)N2Cc2ccccc2)cc1COc1ccc(F)cc1 (stereo not given),inactive
10,Cc1cnc(NC(=O)c2ccc(-c3cccc([N+](=O)[O-])c3)o2)s1,inactive
11,Cc1cc(C)nc(NC(=S)N2CCN(c3ccc(Cl)cc3F)CC2)c1,inactive
12,CC(=O)c1ccc(N2CCN(S(=O)(=O)c3ccc4c(c3)CCCN4C(C)=O)CC2)cc1,inactive
13,CCOc1cc2c(cc1OCC)CN(C(=O)c1cc3sccc3n1Cc1ccccc1)CC2,inactive
14,O=c1c2ccccc2nc2sc(NCc3ccc([S+](=O)([O-])c4ccccc4)cc3)nn12,inactive
15,NC(=O)c1cccc(C[C@H](C(=O)O)N2C(=O)c3ccc(C(=O)O)cc3C2=O)c1,inactive
16,Cc1c([S+](=O)([O-])N2CCN([S+](=O)([O-])c3c(F)cccc3F)CC2)sc2ccc(Cl)cc12,inactive
17,COc1ccc(C2Nc3ccccc3C(=O)N2Cc2cccc(-c3ccccc3)c2)cc1COc1ccc(NC(C)=O)cc1 (stereo not given),inactive
18,COc1cc(OC)c(C(CC(=O)N2CC(C)CC(C)C2)c2ccc3c(c2)OCO3)c(OCC(N)=O)c1 (stereo not given),inactive
19,CC(=O)Nc1sc2c(c1-c1ccc(N(C)C)cc1)CCNC2,inactive
20,O=c1cc(CN2CCCN(c3ccc(C(F)(F)F)cn3)CC2)nc2ccccn12,inactive

# Reference: PubChem BioAssay (NCATS)
